Data on seven sequences can be found in publication PMC7862700, “An all-to-all approach to the identification of sequence-specific readers for epigenetic DNA modifications on cytosine”.

Test in all cases: DAPPL (digital affinity profiling via proximity ligation, sequencing); 10 mM Tris-HCl pH 7.5, 50 mM NaCl, 1 mM DTT, 4% glycerol, room temperature, 30 min; GST-TFs on glutathione beads, 16-mer random dsDNA library, 0.1% formaldehyde crosslink after washing; high values mean tight binding
Common to all, as to settings: protein: recombinant; tags: N-terminal GST; dsDNA, one strand shown

In experiment [1] the target is T1, FEV (Homo sapiens, UniProt Q99581 1-238).
T1 sequence: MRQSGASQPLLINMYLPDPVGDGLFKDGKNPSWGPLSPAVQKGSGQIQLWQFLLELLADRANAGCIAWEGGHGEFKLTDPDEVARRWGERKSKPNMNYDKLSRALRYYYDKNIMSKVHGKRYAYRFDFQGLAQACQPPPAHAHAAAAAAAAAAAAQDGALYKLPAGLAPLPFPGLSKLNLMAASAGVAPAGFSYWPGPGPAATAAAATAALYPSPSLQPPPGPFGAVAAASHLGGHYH
The procedure, abridged:
(§1)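 In yeast, human transcription factors were expressed with a GST fusion, then pulled down on glutathione beads and given DNA barcodes. Pooled with a tag-only sample, they were exposed to 200 nmole of a 16-mer random double-stranded DNA library (Tris/NaCl/DTT/glycerol buffer, room temperature, 30 min), washed, crosslinked with 0.1% formaldehyde, proximity-ligated using BsaI/T4 ligase for 1 h at 37 °C, PCR-amplified and read on an Illumina NextSeq500. Each hexamer's frequency of reads for a factor, divided by the matching frequency for the tag-only sample, gives the binding signal.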

In experiment [2] the target is ETV5 (Homo sapiens, UniProt P41161 1-510). The procedure, abridged: as §1
Chain of ETV5 (P41161 whole entry): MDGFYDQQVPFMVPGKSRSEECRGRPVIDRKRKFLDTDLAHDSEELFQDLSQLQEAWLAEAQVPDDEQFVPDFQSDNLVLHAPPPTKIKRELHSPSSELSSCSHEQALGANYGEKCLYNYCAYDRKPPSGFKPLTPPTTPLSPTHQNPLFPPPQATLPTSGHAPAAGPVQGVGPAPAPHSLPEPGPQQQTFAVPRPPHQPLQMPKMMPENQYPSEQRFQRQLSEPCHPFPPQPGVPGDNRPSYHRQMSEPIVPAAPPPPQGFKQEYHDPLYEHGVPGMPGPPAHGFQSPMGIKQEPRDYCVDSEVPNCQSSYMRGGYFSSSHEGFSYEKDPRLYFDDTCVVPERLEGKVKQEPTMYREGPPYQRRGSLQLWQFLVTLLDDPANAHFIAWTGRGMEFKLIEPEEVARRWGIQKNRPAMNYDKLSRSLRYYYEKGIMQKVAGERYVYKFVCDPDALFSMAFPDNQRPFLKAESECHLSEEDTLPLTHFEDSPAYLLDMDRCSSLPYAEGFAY
The target in experiment [3] is T2, SPIC (Homo sapiens, UniProt Q8N5J4 1-248).
T2 sequence: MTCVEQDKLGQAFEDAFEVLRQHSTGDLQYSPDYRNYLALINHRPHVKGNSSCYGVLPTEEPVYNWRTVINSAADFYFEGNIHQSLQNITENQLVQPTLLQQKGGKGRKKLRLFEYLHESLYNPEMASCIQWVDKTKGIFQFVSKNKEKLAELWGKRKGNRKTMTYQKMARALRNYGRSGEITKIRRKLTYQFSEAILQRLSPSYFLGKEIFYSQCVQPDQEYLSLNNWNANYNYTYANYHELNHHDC
The method in brief: as §1

The target of experiment [4] is ELF4 (Homo sapiens, UniProt Q99607 1-663). The procedure, abridged: as §1
Chain of ELF4 (Q99607 whole entry): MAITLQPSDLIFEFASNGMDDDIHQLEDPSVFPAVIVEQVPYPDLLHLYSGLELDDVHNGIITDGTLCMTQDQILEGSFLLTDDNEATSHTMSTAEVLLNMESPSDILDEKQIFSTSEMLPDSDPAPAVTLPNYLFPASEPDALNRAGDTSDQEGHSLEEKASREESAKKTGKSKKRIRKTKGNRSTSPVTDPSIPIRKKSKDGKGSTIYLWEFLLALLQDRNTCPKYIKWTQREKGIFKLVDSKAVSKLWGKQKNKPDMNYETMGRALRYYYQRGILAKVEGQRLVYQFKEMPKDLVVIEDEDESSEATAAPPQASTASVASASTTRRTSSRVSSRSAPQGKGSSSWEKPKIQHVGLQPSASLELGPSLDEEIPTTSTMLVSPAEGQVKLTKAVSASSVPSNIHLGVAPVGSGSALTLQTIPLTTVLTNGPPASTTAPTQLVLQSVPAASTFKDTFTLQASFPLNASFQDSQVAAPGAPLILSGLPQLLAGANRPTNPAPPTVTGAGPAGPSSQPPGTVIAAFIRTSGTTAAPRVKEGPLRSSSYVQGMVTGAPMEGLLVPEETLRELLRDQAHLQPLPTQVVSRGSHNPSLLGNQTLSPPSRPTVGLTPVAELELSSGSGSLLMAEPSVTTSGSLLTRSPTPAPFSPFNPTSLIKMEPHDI
In experiment [5] the target is T3, ELK4 (Homo sapiens, UniProt P28324-2 1-405).
T3 sequence: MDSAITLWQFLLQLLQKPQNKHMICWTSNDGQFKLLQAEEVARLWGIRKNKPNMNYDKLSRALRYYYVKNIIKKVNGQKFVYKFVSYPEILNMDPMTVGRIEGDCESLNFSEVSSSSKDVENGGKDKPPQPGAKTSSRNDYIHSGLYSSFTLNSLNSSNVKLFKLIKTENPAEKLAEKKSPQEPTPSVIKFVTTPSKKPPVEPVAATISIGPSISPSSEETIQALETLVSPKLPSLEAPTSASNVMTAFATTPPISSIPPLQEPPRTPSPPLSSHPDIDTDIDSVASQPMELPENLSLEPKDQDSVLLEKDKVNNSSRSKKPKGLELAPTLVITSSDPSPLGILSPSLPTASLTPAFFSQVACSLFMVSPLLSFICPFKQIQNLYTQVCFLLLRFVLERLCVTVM
The procedure, abridged: as §1

The target of experiment [6] is T4, ETV2 (Homo sapiens, UniProt O00321 1-342).
T4 sequence: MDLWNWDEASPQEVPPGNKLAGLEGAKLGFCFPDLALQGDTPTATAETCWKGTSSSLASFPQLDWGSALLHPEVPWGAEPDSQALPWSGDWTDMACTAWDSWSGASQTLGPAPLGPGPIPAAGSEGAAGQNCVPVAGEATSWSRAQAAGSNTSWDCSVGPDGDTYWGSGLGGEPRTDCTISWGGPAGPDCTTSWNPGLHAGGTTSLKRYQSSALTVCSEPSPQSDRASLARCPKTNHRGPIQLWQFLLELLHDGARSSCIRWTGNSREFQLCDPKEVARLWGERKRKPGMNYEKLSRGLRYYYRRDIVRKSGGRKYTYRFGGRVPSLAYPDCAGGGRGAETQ
The procedure, abridged:
as §1

Experiment [7] concerns the target T5, ELF3 (Homo sapiens, UniProt P78545 1-371).
T5 sequence: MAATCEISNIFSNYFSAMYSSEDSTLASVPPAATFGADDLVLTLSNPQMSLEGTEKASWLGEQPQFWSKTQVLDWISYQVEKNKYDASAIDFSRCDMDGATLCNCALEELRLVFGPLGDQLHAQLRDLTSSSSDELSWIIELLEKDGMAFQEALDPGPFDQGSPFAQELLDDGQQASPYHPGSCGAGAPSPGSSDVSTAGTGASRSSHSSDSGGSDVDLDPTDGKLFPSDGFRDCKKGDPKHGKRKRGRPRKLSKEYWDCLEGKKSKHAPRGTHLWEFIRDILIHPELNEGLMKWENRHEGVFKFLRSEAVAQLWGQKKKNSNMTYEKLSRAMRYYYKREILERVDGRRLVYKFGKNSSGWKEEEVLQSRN
The procedure, abridged:
as §1

Experiment [8] deals with ETV1 (Homo sapiens, UniProt P50549 1-477). The method in brief: as §1
Chain of ETV1 (P50549 whole entry): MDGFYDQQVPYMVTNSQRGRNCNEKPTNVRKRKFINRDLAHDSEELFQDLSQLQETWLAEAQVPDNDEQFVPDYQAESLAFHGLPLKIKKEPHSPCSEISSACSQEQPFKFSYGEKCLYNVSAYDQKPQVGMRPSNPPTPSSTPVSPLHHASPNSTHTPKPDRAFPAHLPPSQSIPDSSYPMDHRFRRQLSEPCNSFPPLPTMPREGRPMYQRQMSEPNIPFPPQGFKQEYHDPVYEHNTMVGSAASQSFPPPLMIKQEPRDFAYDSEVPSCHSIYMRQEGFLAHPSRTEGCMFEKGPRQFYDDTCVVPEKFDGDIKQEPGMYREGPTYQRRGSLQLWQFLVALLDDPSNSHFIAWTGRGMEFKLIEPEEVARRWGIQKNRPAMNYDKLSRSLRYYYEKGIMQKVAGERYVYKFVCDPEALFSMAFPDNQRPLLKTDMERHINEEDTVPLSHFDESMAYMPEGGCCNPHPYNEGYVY

CTGTTG: the binding signal in experiment [1] was 1.06 fold enrichment (6-mer frequency, TF over GST control); in experiment [2] it was 1.03 fold enrichment (6-mer frequency, TF over GST control); in experiment [3], 1.12 fold enrichment (6-mer frequency, TF over GST control); in experiment [4], 1.17 fold enrichment (6-mer frequency, TF over GST control); in experiment [5] it was 1.1 fold enrichment (6-mer frequency, TF over GST control); in experiment [6], 1.13 fold enrichment (6-mer frequency, TF over GST control). The binding signal in experiment [7] is 1.03 fold enrichment (6-mer frequency, TF over GST control); in experiment [8] it was 1.09 fold enrichment (6-mer frequency, TF over GST control).
Consider CCGTCA, for which the binding signal in experiment [1] was 1.19 fold enrichment (6-mer frequency, TF over GST control); in experiment [2], 1.23 fold enrichment (6-mer frequency, TF over GST control); in experiment [3], 1.13 fold enrichment (6-mer frequency, TF over GST control); in experiment [4], 1.26 fold enrichment (6-mer frequency, TF over GST control); in experiment [5] it was 1.31 fold enrichment (6-mer frequency, TF over GST control); in experiment [6], 1.24 fold enrichment (6-mer frequency, TF over GST control). For the same sequence, the binding signal was 1.35 fold enrichment (6-mer frequency, TF over GST control) in experiment [7] and 1.22 fold enrichment (6-mer frequency, TF over GST control) in experiment [8].
On to GCACCC, for which the binding signal is 1.12 fold enrichment (6-mer frequency, TF over GST control) in experiment [1]; 1.11 fold enrichment (6-mer frequency, TF over GST control) in experiment [2]; 1.3 fold enrichment (6-mer frequency, TF over GST control) in experiment [3]; 1.22 fold enrichment (6-mer frequency, TF over GST control) in experiment [4]; 1.33 fold enrichment (6-mer frequency, TF over GST control) in experiment [5]; 1.28 fold enrichment (6-mer frequency, TF over GST control) in experiment [6]. Moreover, the binding signal is 1.25 fold enrichment (6-mer frequency, TF over GST control) in experiment [7] and 1.15 fold enrichment (6-mer frequency, TF over GST control) in experiment [8].
On to CGCTTG, for which the binding signal in experiment [1] is 1.08 fold enrichment (6-mer frequency, TF over GST control); in experiment [2] it was 1.06 fold enrichment (6-mer frequency, TF over GST control); in experiment [3], 1.16 fold enrichment (6-mer frequency, TF over GST control); in experiment [4] it was 1.01 fold enrichment (6-mer frequency, TF over GST control); in experiment [5], 1 fold enrichment (6-mer frequency, TF over GST control); in experiment [6], 1.07 fold enrichment (6-mer frequency, TF over GST control). Further, the binding signal in experiment [7] was 1.2 fold enrichment (6-mer frequency, TF over GST control); in experiment [8], 1.15 fold enrichment (6-mer frequency, TF over GST control).
For the sequence CCAACA, the binding signal in experiment [1] is 1.05 fold enrichment (6-mer frequency, TF over GST control); in experiment [2], 1.05 fold enrichment (6-mer frequency, TF over GST control); in experiment [3] it was 1.01 fold enrichment (6-mer frequency, TF over GST control); in experiment [4], 1.13 fold enrichment (6-mer frequency, TF over GST control); in experiment [5], 1.08 fold enrichment (6-mer frequency, TF over GST control); in experiment [6] it was 1.02 fold enrichment (6-mer frequency, TF over GST control). Moreover, the binding signal in experiment [7] was 1.06 fold enrichment (6-mer frequency, TF over GST control); in experiment [8], 1.04 fold enrichment (6-mer frequency, TF over GST control).
On to ACCGGA, for which the binding signal in experiment [1] was 6.19 fold enrichment (6-mer frequency, TF over GST control); in experiment [2] it was 3.33 fold enrichment (6-mer frequency, TF over GST control); in experiment [3], 2.63 fold enrichment (6-mer frequency, TF over GST control); in experiment [4], 2.78 fold enrichment (6-mer frequency, TF over GST control); in experiment [5], 2.4 fold enrichment (6-mer frequency, TF over GST control); in experiment [6], 3.02 fold enrichment (6-mer frequency, TF over GST control). Further, the binding signal is 3.15 fold enrichment (6-mer frequency, TF over GST control) in experiment [7] and 3.45 fold enrichment (6-mer frequency, TF over GST control) in experiment [8].
On to CAATCA, for which the binding signal is 1.11 fold enrichment (6-mer frequency, TF over GST control) in experiment [1]; 1.15 fold enrichment (6-mer frequency, TF over GST control) in experiment [2]; 1.19 fold enrichment (6-mer frequency, TF over GST control) in experiment [3]; 1.16 fold enrichment (6-mer frequency, TF over GST control) in experiment [4]; 1.04 fold enrichment (6-mer frequency, TF over GST control) in experiment [5]; 1.15 fold enrichment (6-mer frequency, TF over GST control) in experiment [6]. Also, the binding signal in experiment [7] is 1.12 fold enrichment (6-mer frequency, TF over GST control); in experiment [8], 1.13 fold enrichment (6-mer frequency, TF over GST control).
